In the library only some 0.71% were active in any assay of this set; here they are far more common.
GoLoco inh red – qHTS Assay for Inhibitors of RGS12 GoLoco Motif Activity (Red Fluorophore) | Guanine nucleotide-binding protein G(i) subunit alpha-1 (Homo sapiens), P63096 | Gai1:RGS12 GoLoco peptide FP, rhodamine, 10 min | Potency, µM (top dose mostly 61.6 µM), inactives show top-dose activity, negative = inhibition, usual class: inhibitors | actives 0.44% (n = 230,000) | AID 880, 2007; active means well fitted inhibition curve with a large enough effect, not every such curve was filed as active; inactive means no such curve, though single readings can be large or run the other way; further: potency means the concentration at half of the fitted maximal effect; on the % scale 0 is the no-effect control and ±100 the full control effect; nearly all actives have a fitted effect of over 30% in size
Target sequence (P63096 whole entry, looked up): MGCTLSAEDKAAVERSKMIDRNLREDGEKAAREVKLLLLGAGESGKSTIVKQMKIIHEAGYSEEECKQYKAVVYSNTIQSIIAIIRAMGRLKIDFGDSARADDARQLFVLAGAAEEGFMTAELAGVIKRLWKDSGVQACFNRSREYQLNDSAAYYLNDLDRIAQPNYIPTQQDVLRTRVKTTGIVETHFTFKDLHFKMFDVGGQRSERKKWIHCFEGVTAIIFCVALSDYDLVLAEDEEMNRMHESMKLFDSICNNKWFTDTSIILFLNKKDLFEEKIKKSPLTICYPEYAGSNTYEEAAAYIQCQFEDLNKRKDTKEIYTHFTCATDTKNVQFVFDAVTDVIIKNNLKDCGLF
CBFb-RUNX1 inh – qHTS Assay for Compounds Blocking the Interaction Between CBF-beta and RUNX1 for the Treatment of Acute Myeloid Leukemia; Potency, µM (series often up to 59.8 µM), without a hit: at the highest dose activity, negative = inhibition, usual class: inhibitors; Runt-related transcription factor 1 (Homo sapiens) + Core-binding factor subunit beta …; AlphaScreen CBFb-His/RUNX1-biotin binding, biochemical; 230,000 tested, under 10 active; AID 1477, 2009; further: % of control where 0% means no effect
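Room-temperature protein-protein interaction test with 30 nM each of His-tagged CBF-beta and biotinylated RUNX1, 15 min with compound, then 90 min with nickel plus streptavidin beads. Signal read in AlphaScreen mode.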
Epigenetic reg – Quantitative High-Throughput Screen for Regulators of Epigenetic Control | murine LDR cells, GFP reporter derepression, 30 h | Potency, µM (top dose mostly 53.9 µM), without a hit: at the highest dose GFP activation, hits mostly activators | actives 0.2% (n = 280,000); further: potency means the concentration at half of the fitted maximal effect; % of control where 0% means no effect; nearly all actives have a fitted effect of over 60% in size
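GFP-positive cell count by laser-scanning cytometry (objects 20–120 um) after 30 h, 37 C compound exposure of murine LDR cells; reporter is CMV-GFP integrated at a silenced locus, inducible by HDAC or DNMT inhibitors.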
TRb SRC2 PPI – qHTS for Inhibitors of the Interaction of Thyroid Hormone Receptor and Steroid Receptor Coregulator 2 | actives 0.065% (n = 280,000) | AID 1469, 2008 | Thyroid hormone receptor beta (Homo sapiens), P10828 | TRbeta-SRC2 peptide binding, fluorescence polarization; receptor liganded with 1 µM T3 | Potency, µM (series often up to 106 µM), without a hit: top-dose activity change, negative = inhibition, usual class: inhibitors;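 further: potency means the concentration at half of the fitted maximal effect; plate controls were bound peptide for no effect and peptide without receptor for full effect; nearly all actives have a fitted effect of over 50% in size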
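Polarization signal, normalized between peptide-alone and full complex controls, measured compound effects on T3-liganded human TRb LBD (0.6 uM) binding 20 nM Texas Red SRC2 peptide after 5 hr.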
TexasRed fluor – Total Fluorescence Counterscreen for Inhibitors of the Interaction of Thyroid Hormone Receptor and Steroid Receptor Coregulator 2 | TRb/SRC2 Texas Red total fluorescence interference | Potency, µM (titrated, usually from 106 µM), for the others: at the top dose fluorescence change, negative = quenching | actives 0.29% (n = 280,000); active means well fitted curve in either direction with a large enough effect; inconclusive means small, poorly fitted or top-dose-only effect; further: potency means the concentration at half of the fitted maximal effect; on the % scale 0 is the no-effect control and ±100 the full control effect
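Human TRb ligand-binding domain at 0.6 uM with 20 nM Texas Red SRC2 peptide in Tris buffer containing 1 uM T3 and 5% DMSO, incubated with compound 5 h at ambient temperature. Total fluorescence (555/632 nm) calculated as parallel + 2 × perpendicular.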
Starred values were filed as active, the others as inactive; ? = inconclusive; . = no result shown; [ ] = remark or other dose. Unless noted, the call rests on the fitted dose curve; in most records, active means well fitted curve in the direction sought with a large enough effect; inconclusive means small, poorly fitted or top-dose-only effect, or another doubt; inactive means no such curve, though single readings can be large; an effect the other way counts as inactive or inconclusive.

SMILES	GoLoco inh red	CBFb-RUNX1 inh	Epigenetic reg	TRb SRC2 PPI	TexasRed fluor
Cl[Si](Cl)(Cl)c1ccccc1	.	.	.	-3%[201 µM]	-7%[201 µM]
O=C(NCCN1CCCCC1)c1ccc(Cc2nc3ccccc3[nH]2)cc1	.	.	3%	.	.
CCN(CC)c1ccc(N=Cc2cc(Br)ccc2O)cc1	91%	-24%	3%	50µM*	11%
IC(I)I	14µM*	1%[21.7 µM]	.	-6%[201 µM]	-2%[201 µM]
Cc1cccc(NC(=O)c2ccc(NCCc3ccccc3)c([N+](=O)[O-])c2)c1	0%	-4%	18µM*	0%	3%
Oc1ccc(CN2CCc3ccccc3C2)c2cccnc12	2%	?	3.5µM*	-10%	-2%
CCOc1ccccc1C(=O)Nc1nnc(COC)s1	50µM*	-8%	-1%	4%	-20%
CCc1ccc(OCC(=O)NCC(c2ccc(OC)cc2)N2CCOCC2)cc1 (centres undefined)	.	.	0%	-1%	-11%
CCc1ccc(C(=O)c2cnc3ccc(F)cc3c2S(=O)(=O)c2ccccc2)cc1	.	.	-1%	-10%	25µM*[quencher]
COC(=O)c1c(C(=O)OC)c2cccc3cc(-c4ccccc4)c4ccc1c4n32	18µM*	?	0%	-19%	-2%
Cc1cc(C)c(Nc2cc(S(=O)(=O)O)c(N)c3c2C(=O)c2ccccc2C3=O)c(C)c1	6%	.	6%	45µM*	-24%
O=S(c1ccc(Cl)cc1)c1cc(Cl)c(Cl)cc1Cl (centres undefined)	.	.	.	-2%[201 µM]	2%[201 µM]
CC(C)CC(=O)NC(=S)Nc1ccc(Cl)cn1	52%	-4%	-1%	-21%[53 µM]	4µM*[quencher]
CCC(/C=C1\Sc2ccc(OC)cc2N1CCO)=C\c1sc2ccc(OC)cc2[n+]1CCO	-190%	?	-3%	?	50µM*[fluorescent]
NC(=O)c1ccc2nc(-c3ccc(Oc4ccc(Cl)cc4)cc3)[nH]c2c1	.	?	.	-7%	?
OCC(CO)(CO)COCC(CO)(CO)CO	.	.	.	1%[201 µM]	4%[201 µM]
O=Nc1c(O)[nH]c2ccc(Cl)cc12	13%	0%	-1%[10.1 µM]	-6%	2%
CSc1ccccc1C(=O)C1CCCN(C(=O)CCN2CCCO2)C1 (centres undefined)	9%	3%	1%	-4%	-6%
O=C(CSCc1ccccc1Br)N/N=C/c1ccc(OCC(=O)N2CCCCC2)cc1	.	-2%	-1%	-2%	-4%
CC/C=C1/OC(=O)c2ccccc21	5%	23%[21.7 µM]	.	-8%	-1%
COC(=O)[C@H](COC(C)(C)C)NC(=O)O[C@@H]1C(=O)c2ccc(OC)cc2O[C@H]1c1ccc2c(c1)OCO2	-2%	-9%	-1%	1%	-2%
CCCCCCCCCCCCCCCCCC(N)=O	.	.	.	-1%[201 µM]	-1%[201 µM]
O=[N+]([O-])c1ccc(C2=NN(c3ccccc3)C(c3ccco3)C2)cc1 (centres undefined)	150%	2%	2µM*	10%	3%
N#Cc1c(C(F)(F)F)cc(-c2ccccc2)nc1SCc1nc(N)nc(N2CCOCC2)n1	12%	4%	6.3µM*	-10%	1%
CCN1CCN(C(=O)c2ccc3c(c2)N(Cc2ccccc2)C(=O)c2ccccc2S3(=O)=O)CC1	.	.	-1%	-16%	0.013µM*[quencher]
SMILES	GoLoco inh red	CBFb-RUNX1 inh	Epigenetic reg	TRb SRC2 PPI	TexasRed fluor
COC(=O)c1c(NC(=O)c2nc(SCc3ccc(C)cc3)ncc2Cl)sc2c1CCCC2	.	.	-1%	-1%	-1%
COc1ccc(OCC(=O)NCC(c2ccc(OC)cc2)N2CCOCC2)cc1 (centres undefined)	.	.	-3%	-25%	89µM*[quencher]
Cc1cc(Br)ccc1NC(=O)C1CCCN(S(=O)(=O)c2cccc3nonc23)C1 (centres undefined)	.	.	?	3%	-2%
CN1CCN(c2ncc3nc(-c4ccc(Cl)cc4)c(=O)n(Cc4cccs4)c3n2)CC1	-6%	.	.	.	.
CN1CCN(c2ncc3nc(-c4cc(F)cc(F)c4)c(=O)n(CCC#N)c3n2)CC1	-13%	.	.	.	.
CCOC(=O)/C=c1\s/c(=C\c2sccc2C)c(=O)n1CC(=O)NCc1ccc(C)cc1	38%	1%	7.9µM*	9%	-1%
CCCS(=O)(=O)N1CC(=O)N(c2ccc(Cl)cc2C)C(C)(C(=O)NC2CCCC2)C1 (centres undefined)	.	.	-1%	-5%	28µM*[quencher]
Oc1ccc(Br)cc1C=Nc1ccc(Cl)cc1	-1%	13%	-3%	-4%	-1%
CNc1nc(=O)n(C2CCCCC2)c(=O)n1C	.	.	.	2%[201 µM]	-1%[201 µM]
CCCCCCCCCCCCCCCCCC(=O)NCCc1ccc(O)c(O)c1	0%	14%	11µM*	-4%	-2%
Cc1ccc(Nc2nc(N/N=C/c3c[nH]c4ccccc34)nc(N3CCOCC3)n2)cc1	104%	0%	-1%	-4%	631µM*[quencher]
C=C[Si](C)(C)O[Si](C)(C)C=C	.	.	.	3%[201 µM]	-3%[201 µM]
Cc1ccnc(N/C=C(\C#N)c2nc(-c3cccc(Br)c3)cs2)c1	23%	23%	16µM*	1%	-3%
C[N+]1=C2CCCCCN2C(O)(c2ccccc2)C1 (centres undefined)	14µM*	10%	1%	-4%	-4%
CCNC(=O)C(Cc1ccccc1)NC(=O)OCc1ccccc1 (centres undefined)	7%	-6%	-1%	-2%	-4%
COc1ccccc1Oc1nc2c(C)cccn2c(=O)c1/C=C(\C#N)c1nc2ccccc2[nH]1	.	.	13µM*	-1%	-17%
COc1cc(/C=N/N2C(=O)C3C4c5ccccc5C(c5ccccc54)C3C2=O)ccc1O (centres undefined)	-11%	-6%	-1%	-34%[53 µM]	0.89µM*[quencher]
CN(C)CCN(Cc1ccco1)C(=O)c1cc2c(s1)-c1ccccc1OC2	.	.	2%	0%	5%
CC1=NN(c2ccc(Cl)c(C(=O)O)c2)C(=O)/C1=C\c1ccc(-c2ccc(C(=O)O)cc2)o1	-4%	-13%	4%	-17%	?
CC(=O)Nc1ccc(S(=O)(=O)NC2=NCN(C)CN2)cc1	2%	2%	-3%	6%	1%
Cc1nc(SCC(=O)Nc2ccccc2Cl)cc(-c2ccccc2)n1	.	.	1%	-3%	-20%
Cc1c(C(=O)OC(C)C(C)C[N+](C)(C)C)oc2ccccc12 (centres undefined)	14µM*	-2%	-2%	2%	1%
CCOC(=O)N1CCc2c(sc3c2c(=O)n(-c2ccc(CC)cc2)c(=O)n3Cc2ccc(F)cc2Cl)C1	.	.	0%	-3%	-2%

Screening results: PubChem BioAssay, National Center for Advancing Translational Sciences (NCATS)
